Measurements from the supplement of paper PMC4723716.
In all, about 3,600 compounds were measured (“viability index relative to DMSO control”: median about 0.81, lowest 2% from about 0.13 on). What follows is part of a selection rich in the lowest values, with near analogues and random picks from the rest.

Test system: Plasmodium falciparum NF54 stage V gametocytes
Assay: viability index relative to DMSO control (fraction); higher = less gametocyte killing
Settings: 1.25 µM, incubation time: 72 h
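Further: Saponin-lysis sexual stage assay in serum-free medium: MitoTracker Red CMXRos staining plus saponin, high-content imaging, particle count per well divided by plate mean of DMSO wells.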

| Compound | viability index |
| --- | --- |
| CCN1C(=Cc2sc3ccccc3[n+]2C)C=Cc2ccc(C)cc21 | 0.51 |
| COc1cc(OC)c(NC(=O)C2c3ccccc3C(=O)N(C)C2c2cccs2)cc1Cl (stereo not given) | 0.546 |
| COc1cccc(C(=O)NC(c2ccc(Cl)cc2)c2cc(Cl)c3cccnc3c2O)c1 (stereo not given) | 0.523 |
| O=C(c1ccccc1)N1CCc2nc(Cc3ccc(F)cc3Cl)sc2C1 | 0.708 |
| S=P(OCC1C(COP(=S)(c2ccccc2)c2ccccc2)C1(Cl)Cl)(c1ccccc1)c1ccccc1 (stereo not given) | 0.562 |
| O=[N+]([O-])c1ccc(C=NNc2nc(Nc3ccccc3)nc(Nc3ccccc3)n2)o1 | 0.0664 |
| Cc1oc2c(c1C(=O)N1CCN(C)CC1)C(=O)c1ccccc1C2=O | 0.43 |
| COc1ccc(NC(=O)C2c3ccccc3C(=O)N(CC(C)C)C2c2cccs2)cc1Cl (stereo not given) | 0.104 |
| CC(C)=CCCC(C)=CCCC(C)NCCN1CCNCC1 (stereo not given) | 0.135 |
| CC(=O)N(C1=C(N2CCOCC2)C(=O)c2ccccc2C1=O)c1ccc(F)c(F)c1 | 0.0694 |
| c1ccc2nc3c(nnc4ccccc43)nc2c1 | 0.092 |
| CC(=O)N(C1=C(N2CCCCC2)C(=O)c2ccccc2C1=O)c1ccc(F)c(F)c1 | 0.837 |
| Nc1ccc(C(=O)Nc2ccc(-c3nc4ccccc4o3)cc2)cc1 | 0.703 |
| CC(=NNC(=O)c1ccc(C)cc1)c1ccccn1 | 0.294 |
| Cc1nc2ncccn2c1-c1csc(Nc2ccccn2)n1 | 1.06 |
| CC(=O)N(C1=C(N2CCOCC2)C(=O)c2ccccc2C1=O)c1ccc(C(C)C)c(C)c1 | 0.509 |
| O=C(CCCCCN1C(=O)c2cccc3cccc(c23)C1=O)NO | 0.853 |
| CCOC(=O)C1=C(C)N=c2sc(=Cc3cccc(OCc4cccc5ccccc45)c3)c(=O)n2C1c1ccc(OC)cc1OC (stereo not given) | 0.924 |
| CCC(=O)NC(c1ccccc1Cl)c1cc(Cl)c2cccnc2c1O (stereo not given) | 0.86 |
| Cc1ccc(OCCCCN2CCOCC2)c([N+](=O)[O-])c1 | 0.798 |
| CC(=O)N(C1=C(N(C)C)C(=O)c2ccccc2C1=O)c1cccc(F)c1 | 0.0612 |
| CCOc1ccccc1C1C(C#N)=C(SCC(=O)Nc2ccc(Cl)cc2)NC(C)=C1C(=O)Nc1ccccc1 (stereo not given) | 0.5 |
| Cc1nc2sccn2c1-c1csc(Nc2ccccn2)n1 | 0.89 |

| Compound | viability index |
| --- | --- |
| O=C(Nc1ccc(O)cc1)c1cccc(S(=O)(=O)N2CCCCC2)c1 | 1.03 |
| Cc1cc(I)ccc1N1C(=O)C2C3c4ccccc4C(CO)(c4ccccc43)C2C1=O (stereo not given) | 1.06 |
| CCn1c(C=CN(C)c2ccccc2)[n+](CC)c2cc(Cl)ccc21 | 1 |
| O=C(Nc1nc(-c2ccccn2)cs1)c1ccc(Oc2ccc(C(=O)Nc3nc(-c4ccccn4)cs3)cc2)cc1 | 0.00826 |
| O=C(O)c1ccc(S(=O)(=O)c2ccc3c(c2)C(=O)N(c2ccc(Sc4ccc([N+](=O)[O-])cc4)cc2)C3=O)cc1 | 0.887 |
| O=[N+]([O-])c1ccc2nc(Nc3ccc(Cl)c(Cl)c3)c(Nc3ccc(Cl)c(Cl)c3)nc2c1 | 0.0962 |
| CC(C)Nc1nc(-c2cccnc2)nc2ccccc12 | 1.12 |
| COc1cccc(CNC(=O)Cn2ncc3c(=O)oc4ccc(C)cc4c32)c1 | 0.843 |
| COc1ccc(-c2cnnc(NN=Cc3ccc([N+](=O)[O-])o3)n2)cc1 | 0.0154 |
| COCCCNC(=O)C=Cc1ccc(C(C)C)cc1 | 0.976 |
| Cc1cc(N2CCN(C)CC2)nc2ccc(NC(=O)c3ccc(Br)o3)cc12 | 0.924 |
| O=[N+]([O-])c1cc([N+](=O)[O-])c2cccnc2c1Nc1cccc2cccnc12 | 0.209 |
| C=CC[n+]1cccc2c3ccccc3ccc21 | 0.706 |
| CCOC(=O)c1c(Cl)nnc(-c2ccccc2)c1-c1ccccc1 | 0 |
| O=C1CN(C(=O)CCC2CCCC2)C(c2ccc(F)cc2)c2cc(Cl)ccc2N1 (stereo not given) | 0.751 |
| CCOc1ccc(CCN2C(=S)N(c3cccc(C(F)(F)F)c3)C(=O)C2CC(=O)Nc2ccc(C(=O)OC)cc2)cc1OCC (stereo not given) | 0.582 |
| N#Cc1cc2nc3c(nc2cc1C#N)-c1ccccc1C3=O | 0.0308 |
| CCOC(=O)c1ccc2nc3c(nc2c1)C(=O)c1ccccc1C3=O | 0.359 |
| CC(C)CN1C(=O)c2ccccc2C(C(=O)Nc2ccc(F)c(Cl)c2)C1c1cccs1 (stereo not given) | 0.237 |
| C1=C(c2ccccc2)CCN(c2ncnc3c2nc2n3CCCCC2)C1 | 0.916 |
| CCN(CC)Cc1cc(Nc2ccnc3cc(Cl)ccc23)ccc1O | 0.873 |
| CCOC(=O)c1ccc(N(C(=O)Cc2c[nH]c3ccccc23)C(C(=O)NC2CCCCC2)c2cccc(OC)c2OC)cc1 (stereo not given) | 0.849 |
| Oc1ccc(-c2cncnc2)cc1CNC1CCN(Cc2ccccc2)CC1 | 1 |

| Compound | viability index |
| --- | --- |
| Cc1ccc(-c2nc3cc(NC(=O)c4ccc(Cl)cc4Cl)ccc3o2)cc1 | 1.32 |
| CC1(C)C2CCC(C2)C1(C)NC(=S)NN=Cc1ccccn1 (stereo not given) | 0.0373 |
| CC(=O)Nc1nc(C)c(-c2csc(Nc3ccc(C)cc3)n2)s1 | 0.351 |
| Cc1ccnc(Nc2nc(-c3ccccn3)cs2)c1 | 0.0192 |
| Cc1ccc(C=Cc2ccc3ccccc3[n+]2C)cc1 | 0.754 |
| CC(=O)N(C1=C(N2CCOCC2)C(=O)c2ccccc2C1=O)c1cc(C)cc(C)c1 | 0.0695 |
| CCSC(Cl)=C(NC(=O)c1ccccc1)[P+](c1ccccc1)(c1ccccc1)c1ccccc1 | 0.0362 |
| Cc1oc2c(c1C(=O)NCC1CCCO1)C(=O)c1ccccc1C2=O (stereo not given) | 0.195 |
| O=C(Nc1ccc(F)c(F)c1)c1ccccc1[N+](=O)[O-] | 1.03 |
| O=C(CSc1nc2ccccc2c(=O)n1CCCN1CCOCC1)Nc1cccc(S(=O)(=O)N2CCCCCC2)c1 | 0.969 |
| O=C(CN1CCN(C(=O)c2ccco2)CC1)Nc1cc(C(F)(F)F)ccc1Cl | 1.11 |
| CC(=O)Nc1ccc(-c2nc3c4ccccc4c4ccc(I)cc4c3[nH]2)cc1 | 0.762 |
| OC(COc1ccc(OCC(O)CN2CCN(C3c4ccccc4-c4ccccc43)CC2)cc1)CN1CCN(C2c3ccccc3-c3ccccc32)CC1 (stereo not given) | 0.754 |
| CC[n+]1c(SC)ccc2cc(OC)ccc21 | 0.681 |
| CCCNC1=C(N(C(C)=O)c2ccc(C)cc2)C(=O)c2ccccc2C1=O | 0.0531 |
| COc1ccc(C2c3[nH]c4ccccc4c3C[C@H]3C(=O)N(CCC(C)C)CC(=O)N23)cc1 (stereo not given in full) | 0.803 |
| CCOC(=O)c1oc2cc(O)c(CC)cc2c(=O)c1-c1ccc2c(c1)OCO2 | 1.09 |
| CCN1C(=Cc2cccc[n+]2C)C=Cc2ccccc21 | 1.01 |
| COC(=O)c1ccc(C=NNc2cc(C)nc3ccc(OC)cc23)cc1 | 0.0573 |
| O=C(NCc1ccccc1)C(c1ccc(F)cc1)N(Cc1ccco1)C(=O)c1cnccn1 (stereo not given) | 0.72 |
| CC(=O)N(C1=C(N2CCCC2)C(=O)c2ccccc2C1=O)c1ccc(I)cc1 | 0.879 |
| FC(F)(F)c1ccc(Nc2nnnc3ccccc23)cc1 | 1.04 |
| O=C1OC(c2ccccc2)=NC1=C(Cl)Cl | 1.1 |

| Compound | viability index |
| --- | --- |
| CCCCCOC(=O)C1=C(C)NC2=C(C(=O)CC(C)(C)C2)C1c1ccncc1 (stereo not given) | 0.891 |
| O=[N+]([O-])c1ccc2nc(Nc3ccccc3)c(Nc3ccccc3)nc2c1 | 0.481 |
| O=C(Nc1ccccc1C(=O)O)c1cccc(NC(=O)c2ccco2)c1 | 0.73 |
| CCN(CC)CCNc1ccc(Nc2ccnc3cc4ccccc4cc23)cc1 | 0.423 |
| CC(=O)N(C1=C(N2CCCC2)C(=O)c2ccccc2C1=O)c1ccc(F)cc1 | 1 |
| N=C1NC(=O)C(=CC=Cc2ccc([N+](=O)[O-])o2)S1 | 0.0408 |
| COc1cc2nc(Nc3ccc(F)cc3)nc(N)c2cc1OC | 0.787 |
| Cc1cc(C)n(-c2ccc(NC(=O)C3CCN(Cc4cc(C)c(C)o4)CC3)cc2)n1 | 0.926 |
| CC(=O)N(C1=C(N(C)C)C(=O)c2ccccc2C1=O)c1cccc(Cl)c1 | 0 |
| OC1CCCCC1C1(NC(=S)Nc2ccccc2)CCCCC1 (stereo not given) | 1.08 |
| c1ccc(Nc2nc(-c3ccccn3)cs2)nc1 | 0.0653 |
| N=c1n(CCN2CCCCC2)c2ccccc2n1CC(O)COc1ccc(Cl)cc1 (stereo not given) | 0.746 |
| Cc1cc(Nc2ccc(O)cc2)nc2cccc(O)c12 | 0.735 |
| C(=NNc1nc2ccccc2[nH]1)c1c[nH]c2ccccc12 | 0.558 |
| O=[N+]([O-])c1ccc(-c2ccc(C=NNc3nc(Nc4ccccc4)nc(Nc4ccccc4)n3)o2)cc1 | 0.626 |
| O=C(Nc1ccc(-c2nnc(-c3ccc(NC(=O)c4ccccc4[N+](=O)[O-])cc3)o2)cc1)c1ccccc1[N+](=O)[O-] | 0.756 |
| C=CCN1C(=O)C(=C2Sc3ccc(OC)cc3N2C)SC1=Nc1ccccc1-c1ccccc1 | 0.448 |
| CCOC(=O)C1=C(C)NC2=C(C(=O)C(C(=O)OCC)C(c3ccc(OC)cc3)C2)C1c1ccc(OC)c(OC)c1 (stereo not given) | 0.683 |
| O=c1c(=Cc2ccc(-c3ccc([N+](=O)[O-])cc3Cl)o2)sc2nc3ccccc3n12 | 0.699 |
| COc1cccc2c1OCC(CN1CCC(C(=O)Nc3ccc(-n4cccn4)cc3)CC1)=C2 | 1.03 |
| COc1cccc(CNc2cc(C(=O)NCCNC(C)=O)cc(S(=O)(=O)N(C)C)c2)c1OC | 1.32 |
